High-throughput results (PubChem BioAssay)
Shown are actives, neighbours in structure and some others; about 6.8% of the full set was active somewhere.
C diff growth: blocks growth of Clostridium difficile; Clostridium difficile clinical isolate growth, OD600, 24 h; hits give low values; growth activity, negative = inhibition, % at 16 µg/mL (by protocol); 0.25% of 86,000 active; AID 1259249;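 active means mean growth activity at or below -80% and every replicate also at or below -80%; inconclusive means mean at or below -80% but some replicate above -80%; inactive means mean growth activity above -80%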;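 further: 0% = DMSO wells and -100% = levofloxacin 16 µg/mL wells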
Pf Dd2 growth: blocks growth of Plasmodium falciparum Dd2 parasites; 2.3% of 94,000 active; P. falciparum Dd2 growth, SYBR Green, 72 h; hits give low values; activity change, % at 10 µM; in the data active means activity change below about -80%; inconclusive means no clear call, values can overlap the other calls
T cruzi growth-1: blocks T. cruzi growth in NIH3T3 culture | inhibition, % at 8.34 µM | 5.9% of 77,000 active | AID 624255 | T. cruzi beta-gal in NIH3T3, GalScreen luminescence, 90 h;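 active means mean inhibition above about 93%, with at least 55% of replicates each passing it, limit read from the data, passing the limit was not always enough; inconclusive means only one of those two conditions holds; inactive means neither condition holds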
T cruzi growth-2: inhibitors of T. cruzi proliferation. 72% of 5,600 active. T. cruzi beta-gal in NIH3T3, GalScreen luminescence, 90 h. AID 651739. inhibition, % at 8.35 µM. shares compounds with T cruzi growth-1;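 active means mean replicate inhibition above about 95% and at least 55% of replicates individually reaching it, limit read from the data; inconclusive means only one of the two criteria is met; inactive means neither criterion is met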
T cruzi growth-3: blocks T. cruzi growth in NIH3T3 host cells | 21% of 5,600 active | T. cruzi beta-gal in NIH3T3, GalScreen luminescence, 90 h | shares compounds with T cruzi growth-1 | inhibition, % at 2.09 µM;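 active means mean inhibition above about 95%, with at least 55% of replicates also reaching it, limit read from the data; inconclusive means meets just one of the two conditions; inactive means meets neither condition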;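 further: plate controls were neutral control median for no effect and positive control median for full effect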
NIH3T3 tox: NIH/3T3 (mouse) viability loss | shares compounds with T cruzi growth-1 | NIH/3T3 viability, CellTiter-Glo ATP luminescence, 90 h | cytotoxicity (signal decrease), % at 8.35 µM | 14% of 5,600 active | AID 651742;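 active means mean signal decrease across replicates above about 35% based on untreated-well scatter, with enough replicates individually passing, limit read from the data; inconclusive means no rule stated though some were filed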;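 further: 0% = median of neutral control wells and 100% = median of positive control wells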
3T3 cytotox 2: kills mouse NIH/3T3 fibroblasts; shares compounds with T cruzi growth-1; NIH/3T3 viability, CellTiter-Glo ATP luminescence, 90 h; inhibition, % at 24.9 µM; 56% of 5,600 active; AID 651744;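 active means mean loss of cell viability signal at or above a set limit, and enough replicates individually reaching it; inconclusive means meets only the mean limit or only the replicate share; inactive means meets neither condition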;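 further: 0% = median of neutral control wells and 100% = median of positive control wells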
* = called active by the depositor; ? = inconclusive; / = not tested or not shown.

SMILES	C diff growth	Pf Dd2 growth	T cruzi growth-1	T cruzi growth-2	T cruzi growth-3	NIH3T3 tox	3T3 cytotox 2
Cc1noc(C)c1NC(=O)Nc1ccc2c(c1)C(=O)N(C)[C@@H]1CC[C@H](CC(=O)NCc3ccc(Cl)cc3)O[C@@H]1CO2	7	/	11	/	/	/	/
O=C(NC1CCCC1)N1CCCCN2[C@H](CO)[C@@H](c3ccc(/C=C/c4ccccc4)cc3)[C@H]2C1	2	-29	57	/	/	/	/
O=C(c1ccc(F)cc1)N1CCCCN2[C@@H](CO)[C@H](c3ccc(/C=C/c4ccccc4)cc3)[C@@H]2C1	12	-16	112*	95*	76	60*	103*
CN(C)C(=O)c1cccc(-c2ccc([C@H]3[C@@H](CO)N4CCCCN(Cc5cccnc5)C[C@H]34)cc2)c1	-7	3	?	107*	88	2	-16
O=C(c1ccncc1)N1CC2(C1)[C@@H](c1ccccc1)[C@@H](CO)N2CC1CCCC1	15	-17	/	/	/	/	/
O=S(=O)(c1ccccc1F)N1CCCCN2[C@H](CO)[C@@H](c3ccc(-c4ccccc4)cc3)[C@@H]2C1	-1	-5	36	/	/	/	/
C[C@@H]1CN([C@@H](C)CO)C(=O)c2cccc(NC(=O)c3cnccn3)c2O[C@@H]1CN(C)S(=O)(=O)c1ccc(F)cc1	-8	-24	30	/	/	/	/
C[C@H]1CN([C@@H](C)CO)C(=O)c2cc(NC(=O)c3ccncc3)ccc2O[C@H]1CN(C)C(=O)Nc1cccc2ccccc12	2	28	3	/	/	/	/
C[C@@H]1CN([C@H](C)CO)C(=O)c2cc(NC(=O)Nc3ccc(F)cc3)ccc2O[C@@H](C)CCCCO[C@@H]1CN(C)C(=O)Cc1ccccc1	3	?	87	/	/	/	/
C[C@@H]1CN([C@H](C)CO)C(=O)c2cc(NC(=O)CCC(F)(F)F)ccc2O[C@@H]1CN(C)Cc1ccc(C(=O)O)cc1	2	10	-6	/	/	/	/
O=C(C1CC1)N1CC[C@@H]2[C@H](CO)Nc3ccc(C#Cc4ccc(F)cc4)cc3[C@@H]21	-19	-37	64	/	/	/	/
CN1c2ccc(-c3ccccc3F)cc2[C@@H]2[C@@H](CCN2C(=O)Nc2ccc(F)cc2)[C@@H]1CO	-10	1	107*	104*	101*	14	43*
CO[C@H]1CN(C)C(=O)c2ccc(NC(=O)Cc3ccccc3)cc2OC[C@@H](C)N(CC2CC2)C[C@H]1C	/	3	-49	/	/	/	/
C[C@@H]1CN([C@@H](C)CO)C(=O)c2cc(NC(=O)CCCCCC(=O)Nc3ccccc3N)ccc2O[C@@H]1CN(C)CC1CCCCC1	-4	-63	/	/	/	/	/
C[C@H](CO)N1C[C@H](C)[C@H](CN(C)CC2CC2)Oc2cc(C3=CCCC3)ccc2S1(=O)=O	14	-63	-90	/	/	/	/
CCC(=O)N1C[C@@H](O)COC[C@@H]2O[C@@H](CC(=O)NCc3ccccc3Cl)CC[C@H]21	6	19	/	/	/	/	/
COc1ccc(S(=O)(=O)N2C[C@H](O)COC[C@H]3O[C@@H](CC(=O)N[C@H]4CCN(Cc5ccccc5)C4)CC[C@@H]32)cc1	0	/	?	84	40	-17	-1
COCC(=O)Nc1ccc2c(c1)OC[C@H](C)N(C(=O)C1CCCC1)C[C@H](C)[C@H](OC)CN(C)C2=O	-3	-21	-11	/	/	/	/
N#C[C@@H]1[C@H](c2ccc(C#CC3CCCCC3)cc2)[C@H](CO)N1S(=O)(=O)c1ccccc1	-6	-71	80	/	/	/	/
C[C@@H]1CN([C@H](C)CO)C(=O)c2cc(NC(=O)Cn3cnnn3)ccc2O[C@@H]1CN(C)C(=O)Nc1ccc(C(F)(F)F)cc1	0	6	-39	/	/	/	/
C[C@H](CO)N1C[C@H](C)[C@H](CN(C)C(=O)Nc2ccc3c(c2)OCO3)OCCCC[C@H](C)Oc2ccc(NC(=O)Nc3ccc(C(F)(F)F)cc3)cc2C1=O	4	-60	98*	101*	110*	-11	0
C[C@H]1CN([C@@H](C)CO)C(=O)c2cc(C3=CCCCC3)cnc2O[C@@H]1CN(C)C(=O)c1cccc(F)c1	-11	-46	105*	108*	22	-7	53*
O=C(Nc1ccc(F)cc1)N1CCCCN2[C@H](CO)[C@H](c3ccc(-c4cccc(F)c4)cc3)[C@@H]2C1	-2	-3	118*	108*	85	17	72*
COc1ccc(S(=O)(=O)Nc2cccc3c2O[C@@H](CN(C)Cc2ccc(C(=O)O)cc2)[C@@H](C)CN([C@H](C)CO)C3=O)cc1	/	6	101*	-30	3	0	5
CC(C)NC(=O)N1[C@H](C#N)[C@@H](c2ccc(C#CC3CCCCC3)cc2)[C@@H]1CO	-7	-73	96*	96*	113*	-2	105*
SMILES	C diff growth	Pf Dd2 growth	T cruzi growth-1	T cruzi growth-2	T cruzi growth-3	NIH3T3 tox	3T3 cytotox 2
C[C@@H]1CN([C@@H](C)CO)S(=O)(=O)c2ccc(-c3ccccc3)cc2O[C@@H]1CN(C)CC1CC1	/	-44	71	/	/	/	/
CC(C)c1cn(CC[C@H]2CC[C@H](NS(=O)(=O)Cc3ccccc3)[C@H](CO)O2)nn1	/	20	-1	/	/	/	/
CC=Cc1ccc2n(c1=O)C[C@@H]1[C@@H](CO)[C@H](C(=O)NCCc3ccncc3)N(CCC(F)(F)F)[C@H]21 (mixture of isomers)	1	2	108*	-49	-39	-30	5
COc1cccc(S(=O)(=O)N(C)C[C@H]2OCc3cn(nn3)CCCC(=O)N([C@@H](C)CO)C[C@H]2C)c1	3	-2	43	/	/	/	/
COc1ccc2c3c(n(C)c2c1)[C@@H](CO)N(C(=O)c1ccccn1)CC31CCN(C(C)=O)CC1	9	-43	/	/	/	/	/
CCC(=O)N1CCCCN2[C@@H](CO)[C@@H](c3ccc(C#Cc4ccccc4F)cc3)[C@@H]2C1	3	-17	113*	102*	65	10	103*
COc1ccc2c3c([nH]c2c1)[C@H](CO)N(Cc1nccs1)CC31CN(C(=O)C2CC2)C1	-2	-14	/	/	/	/	/
C[C@H](CO)N1C[C@H](C)[C@@H](CN(C)C(=O)Nc2ccccc2)OCc2ccccc2-c2c(n(C)c3ccccc23)C1=O	/	-69	72	/	/	/	/
O=C(c1cccc(F)c1)N1CCCCN2[C@H](CO)[C@@H](c3ccc(/C=C/c4ccccc4)cc3)[C@@H]2C1	-7	-4	109*	100*	19	17	10
CN1C(=O)c2cc(NS(=O)(=O)c3cccc(F)c3)ccc2OC[C@@H]2O[C@H](CC(=O)NCCN3CCCCC3)CC[C@@H]21	/	-13	97*	85	88	-30	-4
